Laboratory results: PubChem BioAssay (NCI)
About 79,000 compounds went through this panel and 15% of them were active in at least one assay; those are over-represented in the sample as a whole. The source made the active and inactive calls. Cut-off read from the data, not from the text of the source: active = growth inhibition above about 70%; inactive = the rest.

Columns and labels:
[1] = NCI Yeast Anticancer Drug Screen. Data for the mlh1 strain (AID 171);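 note: 0% = growth of vehicle-treated control cultures of the same strain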; conditions: S. cerevisiae mlh1 strain growth inhibition, active compounds read high
Outline: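 Inhibition values reflect reduced yeast growth in the presence of compound, referenced to vehicle controls, using a strain chosen for its alteration in DNA repair or cell cycle control.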

[2] = NCI Yeast Anticancer Drug Screen. Data for the sgs1 strain (AID 173);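 note: 0% = growth of vehicle-only control cultures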; conditions: S. cerevisiae sgs1 mutant, active compounds read high
Outline: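 Vehicle-treated cultures served as reference for growth inhibition of a yeast strain altered in DNA damage repair or cell cycle control after compound exposure.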

[3] = NCI Yeast Anticancer Drug Screen. Data for the mlh1 rad18 strain (AID 175); conditions: S. cerevisiae mlh1 rad18 strain growth inhibition, active compounds read high
Outline: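 Inhibition values reflect reduced growth of mutant yeast versus vehicle-treated controls following compound exposure; the mutations affect DNA damage repair.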

[4] = NCI Yeast Anticancer Drug Screen. Data for the rad18 strain (AID 177); conditions: S. cerevisiae rad18 mutant growth inhibition, active compounds read high
Outline: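 Steps: expose repair-mutant yeast to compound; measure growth; express as inhibition relative to vehicle control.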

[5] = NCI Yeast Anticancer Drug Screen. Data for the rad52 strain (AID 147);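 note: 0% = growth of vehicle-treated control cultures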; conditions: S. cerevisiae rad52 mutant growth inhibition, active compounds read high
Outline: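 Inhibition of yeast growth, referenced to vehicle controls, was the measured output for a strain with defective DNA damage repair.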

[6] = NCI Yeast Anticancer Drug Screen. Data for the wt1 strain (AID 149);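 note: 0% = growth of vehicle-treated wt1 cultures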; conditions: S. cerevisiae wt1 strain (SPY 50644) growth inhibition, active compounds read high
Outline: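 wt1 strain grown with compound or vehicle; inhibition taken from the growth difference.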

[7] = NCI Yeast Anticancer Drug Screen. Data for the rad50EPP+ strain (AID 151);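 note: 0% = growth of vehicle-treated control cultures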; conditions: S. cerevisiae rad50 mutant strain, active compounds read high
Outline: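 Genetically defined yeast (rad50EPP+, DNA damage repair alteration) is grown with compound, and inhibition of growth is expressed relative to vehicle-treated controls.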

[8] = NCI Yeast Anticancer Drug Screen. Data for the mgt1 strain (AID 153); conditions: S. cerevisiae mgt1 mutant growth inhibition, active compounds read high
Outline: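 In the mgt1 strain, test compounds were added and growth inhibition was determined relative to vehicle-treated controls.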

[9] = NCI Yeast Anticancer Drug Screen. Data for the rad50 strain (AID 155);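 note: 0% = growth of vehicle-only cultures of the same strain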; conditions: S. cerevisiae rad50 strain growth inhibition, active compounds read high
Outline: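 DNA repair mutant yeast, compound exposure, growth read-out; inhibition is taken relative to vehicle.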

[10] = NCI Yeast Anticancer Drug Screen. Data for the mec2-1 strain (AID 157); conditions: S. cerevisiae mec2-1 strain, active compounds read high
Outline: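 Each compound was tested on mec2-1 yeast, a strain altered in DNA damage repair or cell cycle control. Growth inhibition is reported relative to vehicle.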

[11] = NCI Yeast Anticancer Drug Screen. Data for the rad14 strain (AID 159);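 note: 0% = growth of vehicle-treated control cultures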; conditions: S. cerevisiae rad14 strain growth inhibition, active compounds read high
Outline: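 DNA repair-defective yeast, compound-exposed; % growth inhibition derived by comparison with vehicle-treated controls.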

[12] = NCI Yeast Anticancer Drug Screen. Data for the CLN2oe strain (AID 163);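 note: 0% = growth of vehicle-only control cultures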; conditions: S. cerevisiae CLN2oe strain, active compounds read high
Outline: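 First, the altered yeast strain was treated with each compound; second, its growth was measured; finally, inhibition was derived by comparison with vehicle controls.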

[13] = NCI Yeast Anticancer Drug Screen. Data for the cln2 rad14 strain (AID 165);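 note: 0% = growth equal to vehicle treated cultures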; conditions: S. cerevisiae cln2 rad14 strain, active compounds read high
Outline: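 Test compounds were added to cln2 rad14 yeast cultures; inhibition of growth was then determined by comparison with vehicle treatment.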

[14] = NCI Yeast Anticancer Drug Screen. Data for the bub3 strain (AID 167); conditions: S. cerevisiae bub3 mutant strain, active compounds read high
Outline: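 In this screen, a yeast mutant lacking normal mitotic checkpoint function is challenged with compound. Relative growth versus vehicle gives the inhibition value.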

[15] = NCI Yeast Anticancer Drug Screen. Data for the wt2 strain (AID 169);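 note: 0% = growth of vehicle-treated yeast cultures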; conditions: S. cerevisiae wt2 strain growth inhibition, active compounds read high
Outline: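 The panel's yeast strains carry defined changes in DNA repair or cell cycle genes. Each strain is grown with compound, and growth loss is scored relative to vehicle.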

[16] = at 5.0 µM (retest, dose inferred, filed as 0.5)
[17] = at 50.0 µM (retest, dose inferred, filed as 5.0)

Measured: growth inhibition

CC[n+]1oc(C(=O)c2ccc(Cl)cc2)c(-c2ccccc2)c1-c1ccccc1.[Cl][Fe]([Cl])([Cl])[Cl]
inactive: [1]; at 1.2 µM 4% | [1]; at 3.7 µM 1% | [1]; at 11.0 µM 9% | [1]; at 33.0 µM 31% | [2]; at 1.2 µM 0% | [2]; at 3.7 µM -1% | [2]; at 11.0 µM 18% | [2]; at 33.0 µM 59% | [3]; [16] 27% | [4]; at 1.2 µM 4% | [4]; at 3.7 µM 7% | [4]; at 11.0 µM 24% | [4]; at 33.0 µM 49%
active: [1]; at 100.0 µM 74% | [2]; at 100.0 µM 87% | [3]; [17] 78% | [3]; at 50.0 µM 94.2% | [4]; at 100.0 µM 79%

CN(C)c1ccc(N=Nc2ccncc2)cc1
active: [5]; at 100.0 µM 71% | [7]; at 33.0 µM 87% | [7]; at 100.0 µM 82% | [9]; at 50.0 µM 82.3% | [9]; at 100.0 µM 77% | [14]; at 33.0 µM 78% | [14]; [17] 73% | [14]; at 50.0 µM 86.5% | [14]; at 100.0 µM 86%
inactive: [5]; at 1.2 µM 1% | [5]; at 3.7 µM 1% | [5]; at 11.0 µM 15% | [5]; at 33.0 µM 33% | [6]; at 1.2 µM -7% | [6]; at 3.7 µM -3% | [6]; at 11.0 µM -1% | [6]; at 33.0 µM -1% | [6]; at 100.0 µM 40% | [7]; at 1.2 µM 3% | [7]; at 3.7 µM 12% | [7]; at 11.0 µM 64% | [8]; at 1.2 µM -2% | [8]; at 3.7 µM 12% | [8]; at 11.0 µM 31% | [8]; at 33.0 µM 35% | [8]; at 100.0 µM 49% | [9]; at 1.2 µM 8% | [9]; at 3.7 µM 11% | [9]; [16] -86% | [9]; at 11.0 µM 31% | [9]; at 33.0 µM 55% | [9]; [17] 27% | [10]; at 1.2 µM -2% | [10]; at 3.7 µM 7% | [10]; [16] -41% | [10]; at 11.0 µM 19% | [10]; at 33.0 µM 18% | [10]; [17] -3% | [10]; at 50.0 µM 53.1% | [10]; at 100.0 µM 67% | [11]; at 1.2 µM 9% | [11]; at 3.7 µM 31% | [11]; at 11.0 µM 51% | [11]; at 33.0 µM 47% | [11]; at 100.0 µM 52% | [12]; at 1.2 µM 13% | [12]; at 3.7 µM 22% | [12]; at 11.0 µM 37% | [12]; at 33.0 µM 38% | [12]; at 100.0 µM 36% | [13]; [16] -36% | [13]; [17] 2% | [13]; at 50.0 µM 37.1% | [14]; at 1.2 µM 4% | [14]; at 3.7 µM 22% | [14]; [16] -13% | [14]; at 11.0 µM 60% | [15]; at 1.2 µM 3% | [15]; at 3.7 µM 7% | [15]; at 11.0 µM 22% | [15]; at 33.0 µM 23% | [15]; at 100.0 µM 20% | [1]; at 1.2 µM 7% | [1]; at 3.7 µM 11% | [1]; at 11.0 µM 29% | [1]; at 33.0 µM 42% | [1]; at 100.0 µM 47% | [2]; at 1.2 µM 15% | [2]; at 3.7 µM 41% | [2]; at 11.0 µM 63% | [2]; at 33.0 µM 67% | [2]; at 100.0 µM 68% | [3]; [16] -82% | [3]; [17] 4% | [3]; at 50.0 µM 67.7% | [4]; at 1.2 µM 6% | [4]; at 3.7 µM 24% | [4]; at 11.0 µM 35% | [4]; at 33.0 µM 19% | [4]; at 100.0 µM 31%
